ERK EGF inh = blocks ERK signaling stimulated by EGF; Potency, µM (series often up to 11.5 µM), without a hit: at the top dose activity change, negative = inhibition, usual class: inhibitors; 130,000 compounds, 0.41% hits; HEK293-V1b, EGF-stimulated phospho-ERK AlphaScreen; AID 1454; active = well fitted inhibition curve with a large enough effect;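 also: plate controls were stimulated vehicle wells for no effect and unstimulated vehicle basal for full effect; nearly all actives have a fitted effect of over 55% in size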
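HEK293 cells stably expressing V1b receptor, serum-reduced (1% FBS) overnight, pretreated 30 min with compound, then stimulated 5 min with 25 nM EGF; phospho-ERK detected by AlphaScreen SureFire. AC50 from Hill fits, normalized to DMSO and EGF.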
Numbers without * were called inactive; [ ] = remark or other dose. The sample as a whole holds a higher share of hits than the screen did. Potency is read from the fitted curve at half-maximal effect.

SMILES | ERK EGF inh
Cc1cccc(N2CCN(C(=S)c3ccccc3)CC2)c1 | 1.6%[57.5 µM]
CC(Sc1cccc[n+]1[O-])C(=O)Nc1ccc([N+](=O)[O-])cc1Cl (stereo unspecified) | 4.6%
O=C(c1cccc(Oc2ccc([N+](=O)[O-])cc2Cl)c1)N1CCCCC1 | 2.4%
Cc1ccc2ncnc(Nc3cccc(C(=O)O)c3)c2c1 | -3.3%[57.5 µM]
Cc1nc(Nc2ccc(C(=O)O)cc2)nc(Nc2ccc(C(=O)O)cc2)c1[N+](=O)[O-] | 6.3%
Cc1cc2c(Nc3ccccc3)ncnc2s1 | 14.1µM*
NC(=O)c1c[nH]c2ccccc12 | -14.3%[57.5 µM]
O=C(N/N=C/c1cn(-c2ccccc2)nc1-c1cc2ccccc2o1)c1ccncc1 | 1.0%
Cc1ccc(NC(=O)/C=C/c2ccc3c(c2)OCO3)cc1S(=O)(=O)N1CCOCC1 | 28.2µM*
C=CCOc1ccc(CNCCO)cc1OCC | -4.6%
CCN(CC)Cc1ccc(NC(=O)c2sc3cc(Cl)ccc3c2Cl)cc1 | 28.2µM*
Cc1c(Cl)cccc1NC(=S)N(CCN(C)C)C(C)c1ccco1 (stereo unspecified) | -29.8%[57.5 µM]
O=C(OCc1nc2scc(-c3ccccc3)c2c(=O)[nH]1)c1cc(Cl)ccc1[N+](=O)[O-] | 3.7%
COc1cc2oc(-c3ccccc3)cc(=O)c2cc1OC | 5.7%
COC(=O)C1=C(C)NC(=S)NC1c1ccc(-c2ccccc2C(=O)OC)o1 (stereo unspecified) | -4.0%
CNC(=O)[C@H]1O[C@@H](n2cnc3c(NCc4cccc(I)c4)ncnc32)[C@H](O)[C@H]1O | 18.8%
COc1ccc(CNC(=O)CN(c2ccc(OC)cc2)S(=O)(=O)c2c(C)nn(C)c2C)cc1 | 15.0%
CN1\C(=C/C=C/C=C/C=[N+](C)C)C(C)(C)c2ccccc21 | 15.8µM*
CCN(CC)c1ccc(/C=N/N2CCN(Cc3ccccc3)CC2)cc1 | 28.2µM*
COc1cc2ncnc(NCc3ccc(Cl)cc3)c2cc1OC | 2.24µM*
COC(=O)[C@@]1(Cc2ccc(OC)cc2)[C@@H]2[C@@H](CC(=O)[C@H]2CC(=O)C(=O)N(C)C)CN1C(=O)c1ccccc1 | -2.4%
O=[N+]([O-])c1cc2c(cc1/C=N/Nc1nc(N3CCCC3)nc(N3CCCC3)n1)OCO2 | 20.6%
C=CCOC(=O)N[C@H](c1cccc(C(F)(F)F)c1)C(C(C)=O)C(C)=O | -4.1%
Cc1ccccc1NC(=O)c1cc(C(=O)c2cc(Cl)ccc2O)cn(-c2ccccc2C)c1=O | 2.9%
CCOC(=O)c1nc2ccccc2nc1C | 2.3%
SMILES | ERK EGF inh
CCOC(=O)C1CCN(CC(O)COCc2ccc3c(c2)OCO3)CC1 (stereo unspecified) | -2.5%[57.5 µM]
O=[N+]([O-])c1ccc(C=Nc2ccc(Cl)c([N+](=O)[O-])c2)s1 | -8.8%
CS(=O)(=O)Nc1cccc(-c2nc(Nc3ccccc3)c3ccccc3n2)c1 | 25.8%
COC(=O)CC1=NN(c2ccc(OC)cc2)C(=O)C1 | 3.6%
CC1(C)CC(C(CCN(Cc2ccccc2)C(=O)c2ccco2)c2ccc(F)cc2)CCO1 (stereo unspecified) | 22.4µM*
O=S(=O)(Nc1nc2ccccc2nc1N1CCN(c2ccccc2)CC1)c1ccc(F)cc1 | -3.0%
O=C(Nc1ccccc1Cl)N1C2CCC1CC(O)(c1cccnc1)C2 (stereo unspecified) | 5.3%
Cc1ccc(C)c(NC2=C(Cl)C(=O)OC2OC(C)C)c1 (stereo unspecified) | -12.8%
Cc1ccccc1CN1CCN(S(=O)(=O)c2cccs2)CC1 | 0.6%
CN(C)c1ccc(C(=S)Nc2ccccc2)cc1 | 5.7%
N#Cc1cccc(NC(=O)CSc2nnc(-c3n[nH]c4ccccc34)o2)c1 | 31.6µM*
CC(/C=N\NC(=O)CN1CCN(Cc2ccccc2)CC1)=C\c1ccco1 | 1.7%
COc1ccccc1NC1=C(Cl)C(=O)N(c2ccccc2)C1=O | 4.2%
O=C1/C(=C\c2ccc(-c3ccccc3[N+](=O)[O-])o2)C(c2ccccc2)=NN1c1ccccc1 | 28.2µM*
Cc1cccc(NC(=S)N2CCN(C(=O)C3CCCO3)CC2)c1 (stereo unspecified) | -3.1%
CC(=O)Nc1ccc(/C=N/Nc2nc3ccccc3s2)cc1 | -5.5%[57.5 µM]
C=C1C(=O)C=C2CN(C(=O)c3ccccc3)[C@@](Cc3ccc(OC)cc3)(C(=O)OC)[C@@H]12 | 12.6µM*
CC1=NN(c2ccccc2)C(=O)/C1=C\C=C1\N(C)c2ccccc2C1(C)C | 15.8µM*
NS(=O)(=O)c1ccc(NC(=S)N2CCN(c3cccc(Cl)c3)CC2)cc1 | -3.0%
COc1ccc(N(C(=O)CCl)C(C(=O)NCCc2ccccc2)c2cccs2)cc1 (stereo unspecified) | 1.2%
CC(/C=C/c1ccccc1)=N/NC(=O)c1cc([N+](=O)[O-])cc([N+](=O)[O-])c1 | 29.4%
COc1ccccc1-c1ccc2ncnc(NCc3cccnc3)c2c1 | 65.6%
COCCCN1C(=O)CS/C1=N\S(=O)(=O)c1ccccc1 | -3.5%[57.5 µM]
NNC(=O)c1cc(-c2cccs2)nc2ccccc12 | 7.2%[57.5 µM]
CCCn1cc(CN2CCC(Cc3cccc(F)c3)(C(=O)OCC)CC2)c(C)n1 | 2.7%[57.5 µM]
SMILES | ERK EGF inh
N#CC(c1nc2ccccc2nc1N1CCOCC1)S(=O)(=O)c1ccccc1 (stereo unspecified) | -6.4%[57.5 µM]
COc1cccc(C(=O)Oc2ccccc2/C=C\C(=O)c2cc3ccccc3o2)c1 | 17.3%
COCCSc1nnc(NS(=O)(=O)c2ccccc2)s1 | 1.9%
COc1ccc(C2C3(C#N)C(N)=NC(OC)(OC)C23C#N)cc1 (stereo unspecified) | 25.1µM*
COc1cccc(OC)c1C(=O)Nc1cccc(C(C)=O)c1 | 0.0%
N#Cc1ccsc1NC(=O)CN1CCN(c2ccccc2)CC1 | -2.2%
Cc1cc(Br)ccc1NC(=O)CN1C(=S)NC(C)(C)CC1C (stereo unspecified) | -5.0%
O=[N+]([O-])c1ccccc1N/N=C/c1cccc(O)c1O | 2.4%[57.5 µM]
CC1Oc2ccccc2OC1(O)c1ccc2ccccc2n1 (stereo unspecified) | -5.2%
Cc1cccc(C)c1NC(=O)Cn1c(CN2CCCCC2)nc2ccccc2c1=O | 2.4%
CCCc1cnc(N2CCN(S(=O)(=O)c3cccs3)CC2)nc1 | -0.6%[57.5 µM]
COc1ccc(C(=O)/C=C/c2ccccc2)c(O)c1 | -7.5%[57.5 µM]
Cc1ccc(-n2c(Cc3cccc4ccccc34)n[nH]c2=S)c(C)c1 | 1.3%
COc1cccc(CN=C2Nc3ccccc3CS2)c1 | -8.9%
CC(C)(C)NC(=O)CN(Cc1cccs1)C(=O)CNS(=O)(=O)c1ccc(F)cc1 | 1.3%
Cc1cccc2sc(NNC(=O)c3cc(-c4cccs4)nc4ccccc34)nc12 | 12.6µM*
C/C(N)=C(/C#N)C(=O)COC(=O)c1cc2c(s1)CCCC2 | -20.4%
COc1ccc2[nH]cc(CCNc3nc(-c4ccc(C(=O)N(C)C)cc4)nc4ccccc34)c2c1 | 12.1%
COc1cc(OC)c(-c2c3cc(O)c(=O)cc-3oc3cc(O)c(O)cc23)cc1OC | 15.8µM*
O=C(NC(=S)Nc1ccc(CN2CCOCC2)cc1)c1ccc(-c2ccc(Cl)cc2)o1 | -0.6%[57.5 µM]
COC(=O)c1ccccc1NC(=O)COC(=O)[C@H](C)NC(N)=O | 1.1%[57.5 µM]
Cn1c(=O)c(Nc2ccc(O)cc2)c2c3c(cccc31)C(=O)c1ccccc1-2 | 28.2µM*
COC(=O)c1ccccc1NC(=O)COC(=O)c1ccccc1N=Nc1ccc(N(C)C)cc1 | 14.1µM*
CCCCCn1c(=N)n(CC(O)COc2ccccc2OC)c2ccccc21 (stereo unspecified) | 0.3%
CCC1Cc2c(nc(N)c3c(N)nc(N4CCOCC4)c(C#N)c23)O1 (stereo unspecified) | 6.4%
CC(C)C[C@@H](CC(=O)N[C@@H](CCC(=O)O)CC(=O)O)NC(=O)[C@@H]1CNCC[C@H]1NC(=O)C[C@H](CCCN)NC(=O)C[C@H](Cc1c[nH]c2ccccc12)NC(=O)[C@@H]1CNCC[C@H]1N | 0.1%
Cc1nn(-c2ccccc2)c(C)c1/C=C/C(=O)OCC(=O)Nc1ncc(C(F)(F)F)cc1Cl | -4.2%
CC(C)CC(c1nnnn1C1CCCC1)N1CCC(C(N)=O)CC1 (stereo unspecified) | -6.6%
